Experiment in all cases: NCI-60 one-dose screen, 48 h (100 = growth as untreated, 0 = no growth, -100 = all killed)
For experiment [1], the system named is T-47D breast. As to conditions: 10 µM unless noted.
Experiment [2] relates to BT-549 breast. As to conditions: 10 µM unless noted.
Experiment [3] has as its system MDA-MB-435 melanoma. As to conditions: 10 µM unless noted.
In experiment [4] the test system is SW-620 colon. As to conditions: 10 µM unless noted.
The subject of experiment [5] is MCF7 breast. The conditions noted are these: 10 µM unless noted.
Experiment [6] deals with HCT-116 colon. The conditions noted are these: 10 µM unless noted.
Experiment [7] concerns HCC-2998 colon. The conditions noted are these: 10 µM.
For experiment [8], the system named is KM12 colon. As to conditions: 10 µM unless noted.

The panel holds about 83,000 compounds, 20% with a hit somewhere; the sample as a whole holds those more often.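 Each cell line was grown in a 96-well plate and treated with one concentration of compound for 48 hours. Values below 10 were considered active.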 Values without a mark were called inactive. Active and inactive are the calls of the source.

For the compound `CCN(CC)CCNC(=O)c1c(C)[nH]c(/C=C2\C(=O)Nc3ccc(F)cc32)c1C`, the growth was 80.4% in experiment [1]; 20.2% in experiment [2]; 3.92% (active) in experiment [3]; -2.88% (active) in experiment [4]; 7.17% (active) in experiment [5]; -59.4% (active) in experiment [6]. The values for the growth in experiment [7] and in experiment [8] were 1.98% (active) and 4.04% (active), respectively.
Turning to `CN(C)CCOC(=O)Nc1nc2ccc(Sc3ccccc3)cc2[nH]1`, the growth in experiment [1] is 22.6%; in experiment [2], 48.4%; in experiment [3] it was -54.2% (active); in experiment [4] it was 23%; in experiment [5], 22.7%; in experiment [6], 30.9%. Moreover, the growth in experiment [7] was 61.3%; in experiment [8] it was 20.8%.
Regarding `Cc1ccc2oc(=O)cc(-c3cc(-c4cc5ccccc5oc4=O)nc(N)c3C#N)c2c1`, the growth in experiment [1] was 59.7%; in experiment [2], 57.2%; in experiment [3] it was 65.7%; in experiment [4], 83.5%; in experiment [5], 78.1%; in experiment [6] it was 51.4%. Moreover, the values for the growth in experiment [7] and in experiment [8] were 93% and 65.7%, respectively.
For the compound `Cc1ccc(-n2nc(C(C)(C)C)cc2NC(=O)NCc2cc(F)ccc2Oc2ccc3c(cnn3CCO)c2)cc1`, the growth was -3.04% (active) in experiment [1]; 21.3% in experiment [2]; 7.09% (active) in experiment [3]; 25.7% in experiment [4]; 7.9% (active) in experiment [5]; 6.75% (active) in experiment [6]. Besides, the figures for the growth in experiment [7] and in experiment [8] were 19.9% and 8.7% (active), respectively.
For the compound `CSc1nc2ncncc2[nH]1`, the growth was 93.8% in experiment [1]; 110% in experiment [2]; 91.9% in experiment [3]; 106% in experiment [4]; 94.4% in experiment [5]; 84.8% in experiment [6]. In addition, the results for the growth in experiment [7] and in experiment [8] were 108% and 116%, respectively.
Take `C[C@@H](Nc1cc(F)cc(F)c1)c1cc(C(=O)N(C)C)cc2c(=O)cc(N3CCOCC3)oc12`: the growth in experiment [1] was -12.4% (active); in experiment [2] it was 34.2%; in experiment [3] it was 64.8%; in experiment [4] it was 60.5%; in experiment [5] it was 25.2%; in experiment [6], 55.8%. The growth was 55.3% in experiment [7] and 66.5% in experiment [8].
For `Cc1cccc(C)c1N1C(c2ccccc2)=NNC12C=CC(=O)c1c(O)cccc12` (configuration not stated), the growth was 96.2% in experiment [1]; 44.7% in experiment [2]; -90.1% (active) in experiment [3]; 103% in experiment [4]; 78.7% in experiment [5]; 45.3% in experiment [6]. For the same compound, the values for the growth in experiment [7] and in experiment [8] were 98.5% and 75.9%, respectively.
For the compound `CCN(CC)Cc1cc(Nc2cc(C(F)(F)F)c(C#N)c3nc4ccccc4n23)ccc1O`, the growth in experiment [1] is -1.95% (active); in experiment [2], 8.37% (active); in experiment [3], 16.9%; in experiment [4], 14.7%; in experiment [5] it was 8.72% (active); in experiment [6], 4.67% (active). Also, the growth in experiment [7] is 20.2%; in experiment [8], 10.8%.
In the case of `C1=C\COCc2cc(ccc2OCCN2CCCC2)Nc2nccc(n2)-c2cccc(c2)COC/1`, the growth in experiment [1] was -23.5% (active); in experiment [2], 21.9%; in experiment [3], -54.6% (active); in experiment [4], 3.2% (active); in experiment [5] it was -25.1% (active); in experiment [6], 1.18% (active). Also, the growth in experiment [7] was -16.4% (active); in experiment [8], -9.97% (active).
In the case of `CCc1nc2cc(F)c(/C=C/C(=O)NO)cc2c(=O)n1CCc1ccccc1`, the growth is 2.26% (active) in experiment [1]; 28.8% in experiment [2]; 23.8% in experiment [3]; 9.97% (active) in experiment [4]; 12.3% in experiment [5]; 5.01% (active) in experiment [6]. In addition, the growth in experiment [7] is 37.3%; in experiment [8], 25.6%.
In the case of `Cc1cc2c(-c3nc4ccccn4c3NC3CCCCC3)c(O)c(O)cc2c(O)c1-c1c(C)cc2c(-c3nc4ccccn4c3NC3CCCCC3)c(O)c(O)cc2c1O`, the growth is 11.9% in experiment [1]; 30.1% in experiment [2]; 27.5% in experiment [3]; 28.9% in experiment [4]; 43% in experiment [5]; 14.2% in experiment [6]. In addition, the values for the growth in experiment [7] and in experiment [8] were 46.2% and 29.6%, respectively.
Take `N[C@@H]1CCCN(c2c(/C=C3\SC(=O)NC3=O)cccc2-c2ccccc2)C1`: the growth was 25.7% in experiment [1]; 0.186% (active) in experiment [2]; 56.7% in experiment [3]; 60.3% in experiment [4]; 45.3% in experiment [5]; 50.6% in experiment [6]. Besides, the growth is 74.8% in experiment [7] and 60.3% in experiment [8].
Consider `COCc1c(-c2ccc(NC(=O)Nc3cc(C(F)(F)F)ccc3F)c(F)c2)c2c(N)ncnn2c1CN1CCOCC1`, for which the growth was -27% (active) in experiment [1]; -39.5% (active) in experiment [2]; -68.8% (active) in experiment [3]; -0.244% (active) in experiment [4]; -22.9% (active) in experiment [5]; -1.82% (active) in experiment [6]. In addition, the growth in experiment [7] was -52.1% (active); in experiment [8], -37.2% (active).
Regarding `COC(=O)CNC(=O)[C@@H](OC)[C@@H]1Cc2cc3cc(OC4CC(OC5CC(O)C(O)C(C)O5)C(O)C(C)O4)c(C)c(O)c3c(O)c2C(=O)[C@H]1OC1CC(OC2CC(OC3CC(C)(O)C(O)C(C)O3)C(O)C(C)O2)C(O)C(C)O1` (some centres not stated), the growth was 11.3% in experiment [1]; -44.3% (active) in experiment [2]; -39.2% (active) in experiment [3]; 12.7% in experiment [4]; 7.64% (active) in experiment [5]; 3.52% (active) in experiment [6]. For the same compound, the growth is -42.3% (active) in experiment [7] and 6.86% (active) in experiment [8].

For the origin of these results see PubChem BioAssay (NCI).
